Screening data as filed in PubChem.
Rows were chosen to be rich in hits. Some 11% of all compounds tested hit in one or more screens of this group.
HEK293 tox – cytotoxic compounds in HEK 293 cells; 6.6% of 94,000 active; Potency, µM (doses to about 115 µM), inactives show top-dose activity change, negative = cytotoxicity, actives largely listed as inhibitors; HEK 293 viability, ATP luminescence (CellTiter-Glo), 48-72 h; AID 1345083; further: on the % scale 0 is the no-effect control and ±100 the full control effect; nearly all actives have a fitted effect of over 60% in size
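HEK 293 seeded at 250 cells/well receive compound via pintool. After 48 or 72 hr at 37 degree Celsius, 5% CO2 and 95% humidity, CellTiter-Glo is dispensed and luminescence read following 10 min at room temperature.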
FLuc inh-1 – inhibitors of firefly (Photinus pyralis) luciferase; P08659; purified P. pyralis luciferase, luminescence, biochemical; Potency, µM (doses to about 115 µM), actives largely listed as inhibitors; 2.5% of 76,000 active; further: on the % scale 0 is the no-effect control and ±100 the full control effect; nearly all actives have a fitted effect of over 65% in size
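Biochemical qHTS: compound (6-point titration) added to 10uM D-luciferin plus 10uM ATP in Tris acetate pH 7.5 buffer with Mg, Tween-20 and BSA, then purified enzyme at 10nM; light output imaged.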
NIH3T3 tox – NIH 3T3 cell cytotoxicity; NIH 3T3 viability, CellTiter-Glo ATP luminescence, 48-72 h; Potency, µM (titrated, usually from 96.7 µM), without a hit: at the top dose activity change, negative = cytotoxicity, most hits filed as inhibitors; 4.3% of 94,000 active; AID 1345082; further: on the % scale 0 is the no-effect control and ±100 the full control effect; nearly all actives have a fitted effect of over 55% in size
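Mouse fibroblast NIH 3T3 cells, 400 per well, received compound via pintool and were incubated for 48 or 72 hr prior to CellTiter-Glo ATP luminescence measurement.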
NPR1 antag – blocks ANP-stimulated signaling of human Npr1 receptor; Potency, µM (top dose mostly 46.3 µM), inactives show at the top dose activity change, negative = inhibition, actives largely listed as inhibitors; P16066; HEK293 hNpr1 GloSensor cGMP, ANP-stimulated luminescence; 1.6% of 76,000 active; calls by dose curve; further: on the % scale 0 is the no-effect control and ±100 the full control effect; nearly all actives have a fitted effect of over 60% in size
Target sequence (P16066 whole entry, looked up): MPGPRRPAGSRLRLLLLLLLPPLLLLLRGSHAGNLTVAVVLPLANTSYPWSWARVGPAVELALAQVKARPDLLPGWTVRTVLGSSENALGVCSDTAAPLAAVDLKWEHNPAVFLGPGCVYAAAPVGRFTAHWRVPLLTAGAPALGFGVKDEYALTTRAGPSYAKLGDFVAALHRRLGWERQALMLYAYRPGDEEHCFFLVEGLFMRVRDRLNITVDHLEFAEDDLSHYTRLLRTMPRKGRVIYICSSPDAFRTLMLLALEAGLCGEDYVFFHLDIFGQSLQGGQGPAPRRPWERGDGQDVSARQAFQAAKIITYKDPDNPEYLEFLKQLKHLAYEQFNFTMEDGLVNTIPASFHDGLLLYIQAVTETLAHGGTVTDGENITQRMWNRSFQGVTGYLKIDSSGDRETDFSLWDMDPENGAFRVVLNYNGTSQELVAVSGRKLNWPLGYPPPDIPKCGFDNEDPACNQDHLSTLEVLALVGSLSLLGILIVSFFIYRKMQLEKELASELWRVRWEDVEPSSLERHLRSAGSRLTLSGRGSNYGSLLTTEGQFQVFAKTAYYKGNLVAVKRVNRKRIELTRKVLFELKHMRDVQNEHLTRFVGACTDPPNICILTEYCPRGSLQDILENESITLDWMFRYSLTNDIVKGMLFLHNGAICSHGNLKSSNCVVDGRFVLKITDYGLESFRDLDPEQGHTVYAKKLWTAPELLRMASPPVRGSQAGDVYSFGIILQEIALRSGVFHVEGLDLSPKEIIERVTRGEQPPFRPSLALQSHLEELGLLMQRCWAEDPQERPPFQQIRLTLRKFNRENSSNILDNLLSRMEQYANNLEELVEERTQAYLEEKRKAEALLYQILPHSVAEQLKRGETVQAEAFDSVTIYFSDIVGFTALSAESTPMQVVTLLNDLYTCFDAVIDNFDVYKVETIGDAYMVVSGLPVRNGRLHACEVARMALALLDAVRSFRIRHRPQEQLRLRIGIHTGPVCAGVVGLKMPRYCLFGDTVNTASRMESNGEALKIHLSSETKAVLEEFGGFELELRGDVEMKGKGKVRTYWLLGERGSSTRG
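Compound pre-incubated 30 min at room temperature on GloSensor-loaded HEK293 cells stably carrying hNpr1 and the pGS-40F cGMP biosensor. Stimulation uses hNppA at 0.1 nM final; luminescence is taken at baseline and 20 min post-agonist.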
FLuc SDR -ATP – binders stabilizing firefly luciferase, without ATP. shares compounds with FLuc inh-1. Purified FLuc-C-HiBiT, Nano-Glo HiBiT luminescence, no ATP. Potency, µM (series often up to 32.7 µM), without a hit: at the highest dose activation (signal gain), hits mostly activators. 7.8% of 1,300 active. AID 1963318; further: nearly all actives have a fitted effect of over 55% in size
FLuc SDR ATP – binders stabilizing firefly luciferase, plus ATP; purified FLuc-C-HiBiT + ATP, HiBiT complementation luminescence; 8.7% of 1,300 active; AID 1963319; Potency, µM (titrated, usually from 32.7 µM), inactives show at the highest dose activation (gain of signal), most hits filed as activators; shares compounds with FLuc inh-1;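 further: signal reports ligand binding via conformational change of the enzyme rather than luciferase catalysis; % of control where 0% means no effect; nearly all actives have a fitted effect of over 55% in size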
FLuc inh-2 – inhibitors of firefly luciferase enzymatic activity; shares compounds with FLuc inh-1; purified FLuc-C-HiBiT enzyme, luciferin luminescence; Potency, µM (doses to about 32.7 µM), for inactives: at the highest dose activity change, negative = inhibition, hits mostly inhibitors; 42% of 1,300 active; AID 1963320; further: on the % scale 0 is the no-effect control and ±100 the full control effect; nearly all actives have a fitted effect of over 70% in size
Starred values were filed as active, the others as inactive; i = inactive; ? = inconclusive; . = no result shown; [ ] = another dose, or the depositor's remark. Unless noted, the call rests on the fitted dose curve; in most records, active means well fitted curve in the direction sought with a large enough effect; inconclusive means small, poorly fitted or top-dose-only effect, or another doubt; inactive means no such curve, though single readings can be large; an effect the other way counts as inactive or inconclusive. Potency means the concentration at half of the fitted maximal effect.

SMILES	HEK293 tox	FLuc inh-1	NIH3T3 tox	NPR1 antag	FLuc SDR -ATP	FLuc SDR ATP	FLuc inh-2
NC(=O)CC1CCN(c2ncnc3c2cnn3-c2ccccc2)CC1	.	.	.	.	10.3%	11.0%	-18.4%
CCOC(=O)N1CCC(N(C)CC2CCN(CCc3ccc(F)cc3)CC2)CC1	?	i	?	1.4%	.	.	.
CC(=O)N1CCC(c2nnc3n2C(C(=O)NCc2ccc(Cl)cc2)CC3)CC1 (stereo not given)	-3.3%	.	-19.2%	.	.	.	.
COc1ccc(-c2ccc3c(c2)C(=O)N2CC[C@H](NC(=O)c4cccs4)[C@H]2C(=O)N3)c(OC)c1	?	?	-26.8%	-18.1%	.	.	.
CN(C)CCNC(=O)c1ccc(-c2ccc(N3CCCCCC3)nc2)cc1	31.6µM*	?	17.8µM*	-2.2%	.	.	.
CCCNC(=O)Cn1cccc1-c1nc(-c2ccc(OC)c(F)c2)no1	0.8%	i	i	1.9%	.	.	.
O=c1[nH]c(C2CCCN(Cc3cccs3)C2)nc2ccc(F)cc12 (stereo not given)	?	i	?	-2.6%	.	.	.
COc1cccc(Nc2ncc(-c3ccc(OC)nc3)c3c2OCC3)c1	?	5.62µM*	?	-28.7%[70.6 µM]	14.4%[49.3 µM]	10.5%[49.3 µM]	?
COc1ccc(CN2Cc3cc(NC(=O)c4ccc(F)cc4)ccc3OC(C)C2=O)c(OC)c1 (stereo not given)	?	i	-18.1%	-7.8%	.	.	.
CC(C)N1C(=O)CO[C@H]2CCN(Cc3ccncc3Cl)CC[C@@H]21	?	i	?	-24.3%[70.6 µM]	.	.	.
Cc1ccc(/C=C/c2nc3ccccc3n2S(=O)(=O)c2ccc(Br)cc2)cc1	.	.	.	.	1.76µM*	?	0.624µM*
COC(=O)[C@@H]1Cc2c([nH]c3ccccc23)[C@H]2C[C@H](NCCCn3ccnc3)C[C@@H](c3ccccc3F)N21	?	i	5.01µM*	-0.3%	.	.	.
Cc1c(-c2ccccc2F)[nH]c2ccc(CNC(=O)CCn3cnnc3)cc12	-8.8%	?	?	0.1%	.	.	.
Cc1ccc(C2NC(=O)N(CC(=O)Nc3ccc4c(c3)OCO4)C3=C2C(=O)OC3)cc1 (stereo not given)	?	i	-25.7%	1.8%	.	.	.
Cc1ccc(NC(=O)Nc2ccc(C)n(CC(=O)NCC(C)C)c2=O)cc1	?	0.891µM*	?	-29.1%	3.94µM*	?	1.11µM*
Cc1cccc(OCC(=O)NCCn2ccn3nc(-c4ccc(C)cc4C)cc3c2=O)c1	?	?	?	-23.1%	.	.	.
Cc1nnc(CN(C)c2ccc(-c3nc(-c4cccc(Cl)c4)no3)cn2)o1	?	1.12µM*	?	11.2µM*	17.0%	17.7%	4.95µM*
OC1CCN(c2ncnc3c2cnn3-c2ccccc2)CC1	.	.	.	.	25.4%	?	?
Cc1cccc(S(=O)(=O)N2CCN(C3CCN(Cc4ccccn4)C3=O)CC2)c1 (stereo not given)	-24.6%	i	-30.2%	-3.9%	.	.	.
O=C(NCC1CC1)C1(F)CCN(S(=O)(=O)c2cccs2)CC1	4.6%	.	-15.7%	.	.	.	.
O=C(c1cc(-c2ccccc2O)on1)N1CCCCC1	.	.	.	.	24.2%	15.5%	?
Cc1nn(-c2ccc(C(C)C)cc2)c(C)c1[C@@H]1C=C[C@@H](NC(=O)COCC(=O)O)C1	-18.7%[172 µM]	35.5µM*	?	1.3%[70.6 µM]	16.9%[49.3 µM]	13.1%[49.3 µM]	?
CC(=O)N[C@H]1C[C@@H](Cc2cc(CN3CCCCC3)on2)C1(C)C	-20.9%[172 µM]	i	?	-2.0%[70.6 µM]	.	.	.
C[C@@H]1C(=O)O[C@H]2[C@H]1CC[C@@]1(C)Cc3sc(NC(=O)COCC(=O)O)nc3[C@@H](C)[C@H]21	i	12.6µM*	i	-0.4%[70.6 µM]	4.53µM*	?	5.7µM*
CC1CCN(c2ncnc3c2cnn3-c2ccc(F)cc2)CC1	.	.	.	.	19.5%	18.9%	11.1µM*
SMILES	HEK293 tox	FLuc inh-1	NIH3T3 tox	NPR1 antag	FLuc SDR -ATP	FLuc SDR ATP	FLuc inh-2
O=C(N1CCOCC2(C1)CN([S+](=O)([O-])c1ccccc1)C2)C1(c2ccccc2)CC1	?	i	-22.7%[138 µM]	-3.8%[70.6 µM]	.	.	.
CCn1ncc(NC(=O)Cn2ncc3cc(-c4ccc(C)cc4F)ccc32)n1	-54.4%	14.1µM*	-64.9%	?	20.0%	12.5%	?
COc1cc(C)ccc1OCc1cc(C(=O)NCc2n[nH]c3c2CCC3)no1	?	11.2µM*	?	-0.1%	17.2%	14.4%	?
COc1ccc(CCC(=O)N2c3ccccc3CC2c2nc(C3CC3)no2)cc1 (stereo not given)	?	i	?	-15.9%	.	.	.
CCOC1CCCN(c2ncnc3c2cnn3-c2ccccc2)C1 (stereo not given)	.	.	.	.	20.9%	?	?
Cc1ccc(-n2nc(C)c([C@@H]3C=C[C@@H](NC(=O)CC(C)(C)CC(=O)O)C3)c2C)cc1Cl	-18.6%	i	?	-7.5%	.	.	.
COc1cccc(CNC[C@H]2O[C@H](Cc3cc(CN4CCOCC4)on3)CC[C@@H]2O)c1	-22.2%[172 µM]	i	0.2%[174 µM]	0.1%[70.6 µM]	.	.	.
Cc1ncc2n1C(=O)N(C1CCN(Cc3cccc4ccccc34)CC1)C2	?	i	?	0.0%	.	.	.
O=c1cc(N2CCOCC2)oc2c(Nc3ccccn3)nccc12	-20.6%[172 µM]	i	?	4.6%[70.6 µM]	.	.	.
O=C(Nc1cc(-c2ccncc2)nn1-c1ccccc1)c1cccc(Br)c1	?	.	31.6µM*	.	.	.	.
O=C(c1ccc2c(c1)OCO2)N1CCCN(CCn2nc3n(c2=O)CCCC3)CC1	i	.	-4.9%	.	.	.	.
O=C(c1cc(-c2ccc(F)cc2)nc2ccccc12)N1CCC(c2nc(C3CCOCC3)no2)C1 (stereo not given)	?	10µM*	?	-8.2%	?	17.0%	?
O=C(NCC1CC1)c1ccc2oc(-c3cccnc3)nc2c1	-11.9%[172 µM]	.	-22.0%[138 µM]	.	.	.	.
O=C(O)C1(Oc2ccc3ccccc3c2)CCN(c2ncnc3nc[nH]c23)CC1	-14.7%	i	-1.9%	14.1%	10.8%	11.9%	-12.4%
Cc1ccc2oc(C(=O)Nc3cccc(-c4nc5ccccc5s4)c3)c(C)c2c1	.	.	.	.	16.5%	?	?
CCOc1cc(C(=O)Nc2ccc(-c3nc4ccccc4s3)cc2Cl)cc(OCC)c1OCC	.	.	.	.	16.7%	12.4%	?
CNC(=O)c1cccc(-c2cnc(NC(=O)Cc3ccccc3)c3c2CCO3)c1	?	0.447µM*	?	8.91µM*	11.4µM*	?	3.21µM*
COc1ccccc1CNC(=O)c1ccc2c(c1)C(O)CCCCCN2C (stereo not given)	?	i	?	-14.2%	.	.	.
